{"source": "the supplement of paper PMC10338343", "note": "± gives the standard deviation.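 Further: 1 nM active piRISC with 0.1 nM target library at 33 °C single turnover.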"}
{"tested_on": "MILI (PIWIL2) piRISC loaded with L1MC piRNA (26 nt)", "test": "pre-steady-state target cleavage rate (min^-1); guide: L1MC piRNA 5'p-UAACUAAAUACUAUGCAAGCUGUAGG; MIWI and MILI are mouse PIWI proteins and EfPiwi is from a freshwater sponge; tags in brackets are library labels; higher = faster piRNA-guided slicing of the target", "settings": "auxiliary factor: 500 nM mouse GTSF1", "summary_of_the_method": "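At 33 °C in HEPES–potassium acetate buffer, a transcribed, DNA-blocked target RNA library […] was exposed for 0–8 or 0–960 min to 1 nM active affinity-purified piRISC carrying a single synthetic guide, with or without 500 nM GTSF1 partner protein. Uncleaved targets were sequenced and normalised to depth and to weakly complementary targets. With three trials pooled and k3 capped at 0.0001 min^-1, a burst-and-steady-state fit produced the pre-steady-state cleavage rate.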"}
{"sequence": "UCCUCCUUCAGCUUGGAUAGUAUUUAGUUA", "pre-steady-state target cleavage rate": "0.242 ± 0.015"}
{"sequence": "UCCUGGUACAGCUUCAUAGUAUUUAGUUA", "pre-steady-state target cleavage rate": "0.209 ± 0.027"}
{"sequence": "UCCUGGUACACCUUGCAUAGUAUUUAGUAA", "pre-steady-state target cleavage rate": "0.182 ± 0.043"}
{"sequence": "UCCUGGAACACCUUGCAUAGUAUUUAGUUA", "pre-steady-state target cleavage rate": "0.234 ± 0.026"}
{"sequence": "UCCUGGAAGAGCUUGCAUAGUAAUUAGUUA", "pre-steady-state target cleavage rate": "0.177 ± 0.015"}
{"sequence": "UCCUGGAUGAGCUUGCAUAGUAUUAAGUUA", "pre-steady-state target cleavage rate": "0.194 ± 0.029"}
{"sequence": "UCCUGGUACAGCUUGCAUUGUAUUUAGUUA", "pre-steady-state target cleavage rate": "0.171 ± 0.017"}
{"sequence": "UCCUGGAUCAGCUUGCAUAGUACUUAGUUA", "pre-steady-state target cleavage rate": "0.237 ± 0.018"}
{"sequence": "UCCUGCUACAGCUAGCAUACUAUUUAGUUA", "pre-steady-state target cleavage rate": "0.112 ± 0.018"}
{"sequence": "UCCUGCUACAGCUUUGCAUAGUAUUUAGUUA", "pre-steady-state target cleavage rate": "0.263 ± 0.02"}
{"sequence": "UCCUGCAACAGCUUGCAAAGUAUUUAGUUA", "pre-steady-state target cleavage rate": "0.166 ± 0.012"}
{"sequence": "UCCUGGAUGUGCAUGCAUAGUAUUUAGUUA", "pre-steady-state target cleavage rate": "0.116 ± 0.011"}
{"sequence": "UCCUCCUACAGCUUGCAAGUAUUUAGUUA", "pre-steady-state target cleavage rate": "0.155 ± 0.017"}
{"sequence": "UCCUGGUACAGCUUGCAUAGUAUUAUAGUUA", "pre-steady-state target cleavage rate": "0.299 ± 0.034"}
{"sequence": "UCCUGGAUCUGCUUGCAUAGUAUUUUGUUA", "pre-steady-state target cleavage rate": "0.092 ± 0.015"}
{"sequence": "UCCUGGAUCUGCUUGCAUACUAUUUAGUUA", "pre-steady-state target cleavage rate": "0.055 ± 0.0088"}
{"sequence": "UCCUGGUUCAGCUUGCAUAGUAUUAAGUUA", "pre-steady-state target cleavage rate": "0.186 ± 0.029"}
{"sequence": "UCCUGGAUGAGCUUGAAUAGUAUUUAGUUA", "pre-steady-state target cleavage rate": "0.216 ± 0.011"}
{"sequence": "UCCUCCUAUCAGCUUGCAUAGUAUUUAGUUA", "pre-steady-state target cleavage rate": "0.322 ± 0.015"}
{"sequence": "UCCUGGAUGAGCUUAGCAUAGUAUUUAGUUA", "pre-steady-state target cleavage rate": "0.217 ± 0.016"}
{"sequence": "UCCUGGAUGAGCAUGCAUAGUAUUUAGUUA", "pre-steady-state target cleavage rate": "0.199 ± 0.016"}
{"sequence": "UCCUGGAUCAGCUUGCAUAGUAUAUUAGUUA", "pre-steady-state target cleavage rate": "0.273 ± 0.015"}
{"sequence": "UCCUCGUACACCUUGCAUAGUAUUUAGUUA", "pre-steady-state target cleavage rate": "0.239 ± 0.022"}
{"sequence": "UCCUGCUACACGUUGCAUAGUAUUUAGUUA", "pre-steady-state target cleavage rate": "0.289 ± 0.026"}
{"sequence": "UCCUGGUACUGCUUGCAUAGUAUUUAGUUA", "pre-steady-state target cleavage rate": "0.174 ± 0.023"}
{"sequence": "UCCUGGAUGUGCUUGCCUAGUAUUUAGUUA", "pre-steady-state target cleavage rate": "0.0942 ± 0.011"}
{"sequence": "UCCUGGAACAGCUUGCAUAGUAUUUAGUUA [g2:g23:cont:t1A]", "pre-steady-state target cleavage rate": "0.297 ± 0.019"}
{"sequence": "UCCUCCUACAGCUUGCAUAGUAUUUACGUUA", "pre-steady-state target cleavage rate": "0.265 ± 0.029"}
{"sequence": "UCCUGGUACAGCUUGCAUGGUAUUUAGUUA", "pre-steady-state target cleavage rate": "0.298 ± 0.021"}
{"sequence": "UCCUGCUACAGCUUGCAUAGUAUUCUAGUUA", "pre-steady-state target cleavage rate": "0.26 ± 0.038"}
{"sequence": "UCCUGGAUCAGGUUGCAAAGUAUUUAGUUA", "pre-steady-state target cleavage rate": "0.121 ± 0.011"}
{"sequence": "UCCUGGAUGACGCUUGCAUAGUAUUUAGUUA", "pre-steady-state target cleavage rate": "0.211 ± 0.022"}
{"sequence": "UCCUGCUACAGCUUGCAAAGUAUUAAGUUA", "pre-steady-state target cleavage rate": "0.146 ± 0.019"}
{"sequence": "UCCUGGAUGUGCUGUGCAUAGUAUUUAGUUA", "pre-steady-state target cleavage rate": "0.131 ± 0.015"}
{"sequence": "UCCUCCUACAGCGUUGCAUAGUAUUUAGUUA", "pre-steady-state target cleavage rate": "0.296 ± 0.021"}
{"sequence": "UCCUCCUAGAGCUUGCAUUGUAUUUAGUUA", "pre-steady-state target cleavage rate": "0.213 ± 0.012"}
{"sequence": "UCCUGGAUCUCCUUGCAUAGUAUUUAGUAA", "pre-steady-state target cleavage rate": "0.203 ± 0.024"}
{"sequence": "UCCUCCUACAGCUUGCAUAGUAUUUCAGUUA", "pre-steady-state target cleavage rate": "0.463 ± 0.073"}
{"sequence": "UCCUGCUACUGCUUGCAUAGUAUUUUGUUA", "pre-steady-state target cleavage rate": "0.138 ± 0.024"}
{"sequence": "UCCUCCCUACAGCUUGCAUAGUAUUUAGUUA", "pre-steady-state target cleavage rate": "0.303 ± 0.02"}
